Rows were chosen to be rich in hits. Some 6% of all compounds tested hit in one or more screens of this group.
D1 PAM: Potentiators of Human D1 Dopamine Receptor: qHTS. 360,000 tested, 0.036% active. D(1A) dopamine receptor (Homo sapiens), P21728. potentiation, % at 10 µM. HEK293 TREx D1 cells, calcium flux, dopamine EC20 potentiation; in the data active = potentiation above about 30%; note: 0% is about no effect
D1 antag: Antagonist of Human D 1 Dopamine Receptor: qHTS; HEK293 TREx D1 cells, calcium flux, dopamine EC80; hits give low values; 360,000 tested, 3.2% active; activity change, negative = inhibition, % at 10 µM; AID 504652, 2011; D(1A) dopamine receptor (Homo sapiens), P21728; in the data active = activity change below about -30%; note: % is set by controls: 0 for no effect and ±100 for the full control effect
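Calcium flux readout: force-coupled, inducible Hek293 Trex D1 line, cells induced overnight at 30 C with tetracycline, dye-loaded 30–90 min at RT. Antagonism scored against EC80 dopamine challenge given 180 s after compound.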
DRD3 agonist: qHTS of D3 Dopamine Receptor Agonist: qHTS; D(3) dopamine receptor (Homo sapiens), P35462; D3R DiscoveRx beta-arrestin cells, luminescence, 90 min; max activation, %; 410,000 tested, 0.58% active; AID 652048, 2013; in the data active = max activation above about 30%; note: 0% is about no effect
Target sequence (P35462 whole entry, looked up): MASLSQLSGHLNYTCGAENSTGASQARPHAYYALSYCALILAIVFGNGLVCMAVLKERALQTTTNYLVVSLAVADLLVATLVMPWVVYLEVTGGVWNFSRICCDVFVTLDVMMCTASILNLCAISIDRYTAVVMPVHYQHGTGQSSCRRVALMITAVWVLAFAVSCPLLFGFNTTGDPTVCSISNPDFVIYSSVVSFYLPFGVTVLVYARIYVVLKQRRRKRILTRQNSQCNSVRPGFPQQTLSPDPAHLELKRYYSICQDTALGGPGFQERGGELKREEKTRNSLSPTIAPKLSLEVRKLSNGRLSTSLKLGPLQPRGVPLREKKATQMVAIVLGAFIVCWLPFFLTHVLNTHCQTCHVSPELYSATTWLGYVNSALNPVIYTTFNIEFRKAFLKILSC
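Cells at 1500/well, incubated overnight, then treated with pinned compounds (dopamine as control) for 90 min at 37 degrees C. DiscoveRx reagent added for 30 - 60 minutes at room temperature; luminescence read.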
D3 antag: qHTS of D3 Dopamine Receptor Antagonist: qHTS; max response, negative = inhibition, %; 360,000 tested, 2.5% active; AID 652054, 2013; D(3) dopamine receptor (Homo sapiens), P35462; D3R cells, DiscoveRx beta-arrestin luminescence, antagonist mode; hits give low values; in the data active = max response below about -50%; inconclusive = no clear call, values can overlap the other calls; note: % is set by controls: 0 for no effect and ±100 for the full control effect
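Cells plated overnight at 1500 cells/well, then exposed to library compounds with dopamine controls for 90 minutes at 37 degrees C. DiscoveRx reagent added for 30–60 minutes at room temperature; luminescence read, quantitative HTS format.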
D1 agonist: Allosteric Agonists of the Human D1 Dopamine Receptor: qHTS. 360,000 tested, 1% active. activation, % at 2 µM. HEK293 T-REx D1 cells, calcium flux, agonist mode. D(1A) dopamine receptor (Homo sapiens), P21728; in the data active = activation above about 30%; note: 0% is about no effect
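Agonism was scored from calcium flux recorded over 180 s (1 read/s) after pintool compound addition, following a 10-cycle baseline. Cells were inducible force-coupled HEK293 TREx D1, plated overnight at 30 C and loaded with no-wash calcium dye.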
An asterisk follows results filed as active; ? = inconclusive; nt = not tested or not shown; ! = not active in a repeat.

SMILES	D1 PAM	D1 antag	DRD3 agonist	D3 antag	D1 agonist
CN(Cc1ccccc1)C(=O)CSc1nnc(-c2cccc(Cl)c2)o1	4	-54*	-12	nt	56*
Cc1cc(C)c2c(-n3cccc3)c(C(=O)NCc3cccc(F)c3)sc2n1	-1	15	-6	nt	0
Cn1c(SCc2ccccc2)nc2ccsc2c1=O	-1	0	35*	11	4
CC(=O)C1=CCC(c2ccc(Cl)cc2)N(S(=O)(=O)c2ccccc2C)C1 (stereo not drawn)	nt	nt	-2	-4	nt
COC(=O)c1nn(-c2ccccc2)c(=O)cc1O	1	5	0	5	1
COc1ccccc1-c1cc(C(=O)NCc2ccccc2)no1	-10	-7	-27	-52*	16
Cc1ccccc1-n1nnnc1SC(C)C(=O)Nc1ccc(N2CCN(C)CC2)cc1 (stereo not drawn)	-10	-68*	-8	-3	14
O=C(Nc1ccc(OC(F)F)cc1)Nc1cccc(C(F)(F)F)c1	-5	-38*	10	-5	19
COc1ccc2cc(C(=O)/C=C/c3cc(OC)c(O)c(OC)c3)ccc2c1	-5	-13	5	-29	25
CN(C)c1ccc(CN(Cc2ccco2)C(=O)c2ccc(F)cc2)cc1	-1	-12	-14	nt	2
NNc1nc(Nc2ccccc2)nc(Nc2ccccc2)n1	-5	-30*	-24	-52*	0
CSc1ccc(CCNC(=O)c2ccc(CS(=O)Cc3ccccc3Cl)o2)cc1 (stereo not drawn)	1	-38*	11	31	6
Cc1ccc(C)c(NC(=O)CSc2nnc(CCCCCNC(=O)OC(C)(C)C)o2)c1	-1	-17	-2	11	36*
O=Nc1nc2ncccn2c1-c1ccccc1	nt	nt	-14	-57*	nt
COc1ccc([C@H]2CC(=O)C=C(c3ccc(O)cc3)C2)cc1OC	-6	-86*	3	25	5
COc1cccc(NC(=O)c2cnc(NS(=O)(=O)c3ccccc3)nc2)c1	nt	nt	1	10	nt
Nc1ccn(CC(=O)NCCNc2ccc([N+](=O)[O-])cn2)c(=O)n1	3	nt	98*	7	1
Oc1ccccc1-c1cc(C(F)(F)C(F)F)nc(-c2ccccc2)n1	0	5	13	1	3
CC(C)N(C(=O)CSc1ncnc2sc(-c3ccccc3)cc12)C(C)C	-1	nt	-1	17	0
Brc1ccc(NC2=Nc3ccccc3CC2)cc1	-6	-30*	0	-14	2
COc1ccccc1NC(=O)NCCN1CCN(c2cccc(Cl)c2)CC1	-1	-40*!	-7	-92*	4
CCOC(=O)c1ccc(NC(=O)C2CCN(C(=O)N3CC(C)Oc4ccc(C)cc43)CC2)cc1 (stereo not drawn)	-1	-12	4	nt	1
O=C(CSc1nnc(-c2ccco2)o1)NC(=O)C1COc2ccccc2O1 (stereo not drawn)	-6	-14	3	-55*	2
Cc1cccc(NC(=S)NC2CC3CCCC(C2)N3Cc2cccs2)c1 (stereo not drawn)	-20	-89*	-29	-87*	13
COc1ccc(CCNCC(O)Cn2c3ccccc3c3ccccc32)cc1OC (stereo not drawn)	-5	-19	-10	1	55*
SMILES	D1 PAM	D1 antag	DRD3 agonist	D3 antag	D1 agonist
O=C(NC1CCCCC1)c1ccc2c(c1)N(Cc1cccc(Cl)c1)C(=O)c1ccccc1S2=O (stereo not drawn)	-1	-8	-9	nt	2
CCc1ccc(NC(=O)C(=O)NCC(c2cccnc2)N2CCN(C)CC2)cc1 (stereo not drawn)	9	2	6	nt	53*
Cc1nnc(NC(=O)CSCc2cc(=O)c3ccc(C)c(C)c3[nH]2)s1	0	-1	-1	nt	0
COc1c(O)ccc(/C=N\NC(=O)c2ccc3c(c2)OCO3)c1[N+](=O)[O-]	-6	-14	2	-5	-3
COc1ccc(-c2c(C)c3cc(OC(=O)N4CCOCC4)ccc3oc2=O)cc1	-1	nt	5	nt	-1
Cn1c(-c2c(N)n(C3CCCC3)c3nc4ccccc4nc23)nc2ccccc21	-5	-16	2	78	53*
COc1ccc(C)cc1NC(=O)C(=O)NCC(c1cccnc1)N1CCN(c2ccccc2F)CC1 (stereo not drawn)	-2	-34*	-18	nt	3
COc1ccc(C)cc1NC(=O)c1cc2c(=O)n3cccc(C)c3nc2s1	0	-1	-6	nt	1
CCCCN1C(=O)C(=O)c2cc(Cl)ccc21	nt	nt	-11	-120*	nt
O=C(O)c1cccc(CSc2nc(-c3ccc(Cl)cc3)cc(C(F)(F)F)n2)c1	0	-37*	1	?	9
O=C(CNC(=O)c1ccc(Cl)cc1)NC1CCCCC1	11	-10	-19	-59*	1
CCC(C)Sc1c(C(C)C)cnc2c1c(=O)n(C)c(=O)n2C (stereo not drawn)	0	16	-13	nt	4
O=C(COC(=O)c1cccc(OC(F)F)c1)NC(=O)NC1CCCCC1	-3	-11	1	0	43*
CO[C@@H]1CN(C)C(=O)c2cc(NC(=O)NC3CCCCC3)ccc2OC[C@@H](C)N(CCc2ccccc2)C[C@H]1C	nt	nt	2	-16	nt
O=C(O)c1ccc(Sc2nnc(-c3cccc(Br)c3)o2)c([N+](=O)[O-])c1	-4	-28	-2	-66*	-1
CCN1CCN(CC(O)COCC2COc3ccccc3O2)CC1 (stereo not drawn)	2	2	-4	-12	-2
Cc1cc(C)nc(NS(=O)(=O)c2ccc(NC(=O)COc3ccc(Cl)cc3C)cc2)n1	-2	-49*	3	nt	-1
CCS(=O)(=O)N1CCC(C(=O)NCc2cccnc2)CC1	3	11	3	5	1
Cc1cccc(NC(=O)CCS(=O)(=O)c2ccc3c(c2)n(C)c(=O)c(=O)n3C)c1C	0	-1	9	nt	-3
CCCn1c(NC(=O)c2cccc(C)c2C)nc2ccccc21	-5	-49*	0	-19	2
CC(C)c1ccc(CN2CCC(C(=O)NCc3cccnc3)CC2)cc1	-9	-6	-5	-83*	7
Oc1[nH]c2ccccc2c1N=Nc1ccc(F)cc1	-6	-9	7	3	29
COc1ccc(-c2cnc3c(NC(C)=O)cc(-c4ccc(C(=O)NC5CC5)cc4)cn23)cc1OC	nt	nt	36*	226	nt
COc1cccc(OCc2cc(C(=O)N(C)Cc3nc4ccccc4[nH]3)no2)c1	5	6	3	1	3
CCN1C(=O)[C@H]2[C@@H](c3ccc(C(F)(F)F)cc3)N[C@]3(CCCN(Cc4ccc(C)cc4)C3=O)[C@H]2C1=O	nt	nt	-4	7	nt
COc1cccc(OCCCCN2CC(C)OC(C)C2)c1 (stereo not drawn)	-1	-6	-8	-87*	2
O=C(NCCN1CCCC1)c1ccc(Cl)cc1	-4	-7	-11	-98*	0
Cc1ccccc1C(=O)Nc1nnc(SCc2cc(=O)n3ccccc3n2)s1	-1	-20	9	nt	1

Source: PubChem (National Center for Advancing Translational Sciences (NCATS))
